Laboratory results published in PubChem BioAssay AID1845226 (National Center for Advancing Translational Sciences (NCATS), 2023).
Results filed as inconclusive are left out. Unmarked numbers belong to inactive results. Activity calls are given as the source filed them. Calls come from the whole dose curve; as a rule, active = well fitted inhibition curve with a large enough effect; inconclusive = small, poorly fitted or top-dose-only effect; inactive = no such curve, though single readings can be large or run the other way.

test: Confirmatory fluorescence-based thiol-reactive (MSTI) qHTS assay for identification of artifact compounds; conditions: MSTI thiol-reactivity probe, 1 h; series mostly up to 39.2 µM; activity change, negative = inhibition: at the top concentration
Outline: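 Probe solution (4 uM MSTI, 2% DMSO/PBS, pH 7.4) is dispensed, then compounds are pinned. Plates incubate for 1 h at room temperature, light-protected, before fluorescence is read at 525/598 nm.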
Potency is the fitted concentration of half-maximal effect.

Row | Compound | activity change, negative = inhibition | Potency
1 | O=C(Cn1cc(SCc2ccccc2F)c2ccccc21)N1CCCCC1 | 13.1% | –
2 | CC(C)c1cnc2c(c1SCC(=O)Nc1cccc([N+](=O)[O-])c1)c(=O)n(C)c(=O)n2C | 8.16% | –
3 | O=C(O)c1ccc(-n2c(/C=C\c3ccc(O)cc3)nc3ccccc3c2=O)cc1 | 62.5% | –
4 | COc1ccc(NC(=O)C(=O)Nc2ccc3nc4n(c(=O)c3c2)CCCCC4)c(OC)c1 | 122% | –
5 | O=C(Nc1nc(-c2ccccc2)cs1)c1ccccc1[N+](=O)[O-] | – | 2.44 µM (active)
6 | Nc1c(N=Nc2ccc([N+](=O)[O-])cc2)c(S(=O)(=O)O)cc2cc(S(=O)(=O)O)c(/C=C/c3ccccc3)c(O)c12 | – | 0.0612 µM (active)
7 | Cn1cc(CN(C(=O)Nc2ccc(Cl)c(Cl)c2)C2CCCCC2)c2ccccc21 | 81.3% | –
8 | Clc1ccc(CNc2cc(-c3ccc4c(c3)OCO4)ncn2)cc1 | 124% | –
9 | CCC(Sc1ncc(S(=O)(=O)c2ccc(Cl)cc2)c(=O)[nH]1)C(=O)Nc1ccc(OC)cc1 (stereo not drawn) | 118% | –
10 | O=C(O)c1c(O)c(O)cc2ccccc12 | -23.5% | –
11 | COc1ccc(C2C(C(=O)Nc3ccccc3)=C(C)Nc3c(C(=O)Nc4ccccc4)cnn32)cc1 (stereo not drawn) | 128% | –
12 | CC(C)(C)C(=O)NC1(C(F)(F)F)C(=O)Nc2c1c(=O)[nH]c(=O)n2-c1ccccc1 (stereo not drawn) | 8.65% | –
13 | CCCCn1c(-c2ccc(C)cc2)c(C)n2c3c(=O)n(C)c(=O)n(C)c3nc12 | -26% | –
14 | O=C(CNC(=O)C(c1ccccc1)c1ccccc1)OCC(=O)c1ccc2ccccc2c1 | 122% | –
15 | Cc1cn(C2CCC(CO)O2)c(=O)[nH]c1=O (stereo not drawn) | 11.8% | –
16 | COc1ccc(-c2coc3cc(O)ccc3c2=O)c(OC)c1O | 1.63% | –
17 | Cc1ccc2cccc(NS(=O)(=O)c3ccccc3[N+](=O)[O-])c2n1 | – | 4.33 µM (active)

Row | Compound | activity change, negative = inhibition | Potency
18 | CCOc1ccc(CCNC(=O)c2ccc3c(c2)nc2n3CCOC2)cc1OCC | 109% | –
19 | O=C(/C=C/c1ccc(O)c(O)c1)OC1C[C@](O)(C(=O)O)C[C@@H](O)[C@H]1O (stereo partly drawn) | 0.358% | –
20 | Fc1ccc(-c2cc(-c3ccc(F)cc3)c3c(n2)-c2cc(F)ccc2OC3)cc1 | 153% | –
21 | COC(=O)c1c(NC(=O)COc2ccc(C(C)C)cc2)sc2c1CCCC2 | 34% | –
22 | Cc1sc2ncn(CC(=O)N3CCN(c4ccccc4)CC3)c(=O)c2c1S(=O)(=O)N1CCC(C)CC1 | 13.5% | –
23 | COc1ccc(-c2cc(C(F)(F)F)n3nc(-c4ccc(Cl)cc4)cc3n2)cc1OC | 214% | –
24 | CC1(C)S[C@@H]2[C@H](NC(=O)[C@H](N)c3ccccc3)C(=O)N2[C@H]1C(=O)O | 129% | –
25 | CCOc1ccc(CNC(=O)c2cnc(SC)nc2CC)cc1 | 49.6% | –
26 | CCCS(=O)(=O)N1CCCC(C(=O)NCCCOC)C1 (stereo not drawn) | 5.47% | –
27 | C=C1Cc2c(Cl)cc3[nH]c4c5c3c2[C@@]2(O)[C@@H]1C[C@@H]2C(C)(C)O[C@H]5[C@@H]1CC[C@@]2(O)[C@@]35O[C@@H]3[C@@H](O)[C@@H](C(=O)O)O[C@H]5CC[C@]2(C)[C@@]41C | – | 3.86 µM (active)
28 | COc1cc2c(C(=O)N3CCN(c4ccc(F)cc4)CC3)cn(CC(C)C)c(=O)c2cc1OC | 36.4% | –
29 | O=C(CSc1nnc(-c2cccc(F)c2)c(-c2cccc(F)c2)n1)NC1CCCCC1 | 89.3% | –
30 | COc1ccc(N2C(=O)NC(NS(=O)(=O)c3ccc(Cl)cc3)(C(F)(F)F)C2=O)cc1 (stereo not drawn) | 4.2% | –
31 | COC(=O)c1ccc(NC(=O)CC2C(=O)N(c3ccccc3)C(=O)N2Cc2cccs2)cc1 (stereo not drawn) | 170% | –
32 | Oc1c(C(c2ccccc2F)N2CCN(Cc3ccccc3)CC2)sc2nc(-c3ccco3)nn12 (stereo not drawn) | 101% | –
33 | Cc1ccc(Cn2cc(CCC(=O)NC3CCCCC3)c3ccccc32)cc1 | 117% | –
